# From article PMC12864922, “TDP-43 directly inhibits mRNA accumulation in neurites through modulation of mRNA stability”
# Whole data set: some 9,900 sequences, median “r (bound/input frequency ratio)” near 0.7, cut for the highest 2% near 6.5. Many of the other results were omitted from the sample, so the highest values are more common in it than they were.
# B1: ENSMUSG00000061578.1485|Ksr2 (ssRNA)
# RNA: GGGAGUUCUACAGUCCGACGAUCGCUUCGAUAUCCGCAUGCUAUGCAUAGGCAAGUAGAUGAAUGAAUAUGUGGGUAGAAGGGUGAGUGGGUGGAUGAAUGGAUGGAUAGGUUGGUAGGUUAAUGUAUUCGUGGAUGGGUGAAUGGAUGGAUGGAUAGAUAGAUGGGAAGGUGGAUGGACAGAUGGAUGGAUGGAUAGAUAGAUGGACAGGUGGUUGGUGGAUAAAUGAGUGAAUGAUUAUGUUGAUAGAUAUGUGGGUAGGCUGAAUGGGUGAAUGGAUAGAUCGAUGACUGGAUGGAGGGUCUCUUGCGGUCGCACUAGUGUGGAAUUCUCGGGUGUCAAGG
# B2: ENSMUSG00000061578.1481|Ksr2 (ssRNA)
# RNA: GGGAGUUCUACAGUCCGACGAUCGCUUCGAUAUCCGCAUGCUAUGAAUGGAUGGGUAGGUGGGUGGAUGCAUAGGCAAGUAGAUGAAUGAAUAUGUGGGUAGAAGGGUGAGUGGGUGGAUGAAUGGAUGGAUAGGUUGGUAGGUUAAUGUAUUCGUGGAUGGGUGAAUGGAUGGAUGGAUAGAUAGAUGGGAAGGUGGAUGGACAGAUGGAUGGAUGGAUAGAUAGAUGGACAGGUGGUUGGUGGAUAAAUGAGUGAAUGAUUAUGUUGAUAGAUAUGUGGGUAGGCUGAAUGGGUGAAUGGACUCUUGCGGUCGCACUAGUGUGGAAUUCUCGGGUGUCAAGG
# B3: ENSMUSG00000061578.1483|Ksr2 (ssRNA)
# RNA: GGGAGUUCUACAGUCCGACGAUCGCUUCGAUAUCCGCAUGCUAUAGGUGGGUGGAUGCAUAGGCAAGUAGAUGAAUGAAUAUGUGGGUAGAAGGGUGAGUGGGUGGAUGAAUGGAUGGAUAGGUUGGUAGGUUAAUGUAUUCGUGGAUGGGUGAAUGGAUGGAUGGAUAGAUAGAUGGGAAGGUGGAUGGACAGAUGGAUGGAUGGAUAGAUAGAUGGACAGGUGGUUGGUGGAUAAAUGAGUGAAUGAUUAUGUUGAUAGAUAUGUGGGUAGGCUGAAUGGGUGAAUGGAUAGAUCGAUGACCUCUUGCGGUCGCACUAGUGUGGAAUUCUCGGGUGUCAAGG
# B4: ENSMUSG00000061578.1484|Ksr2 (ssRNA)
# RNA: GGGAGUUCUACAGUCCGACGAUCGCUUCGAUAUCCGCAUGCUAGGUGGAUGCAUAGGCAAGUAGAUGAAUGAAUAUGUGGGUAGAAGGGUGAGUGGGUGGAUGAAUGGAUGGAUAGGUUGGUAGGUUAAUGUAUUCGUGGAUGGGUGAAUGGAUGGAUGGAUAGAUAGAUGGGAAGGUGGAUGGACAGAUGGAUGGAUGGAUAGAUAGAUGGACAGGUGGUUGGUGGAUAAAUGAGUGAAUGAUUAUGUUGAUAGAUAUGUGGGUAGGCUGAAUGGGUGAAUGGAUAGAUCGAUGACUGGAUGCUCUUGCGGUCGCACUAGUGUGGAAUUCUCGGGUGUCAAGG
# B5: ENSMUSG00000061578.1478|Ksr2 (ssRNA)
# RNA: GGGAGUUCUACAGUCCGACGAUCGCUUCGAUAUCCGCAUGCUAGAUUUGUGAAUGAAUGGAUGAAUGGAUGGGUAGGUGGGUGGAUGCAUAGGCAAGUAGAUGAAUGAAUAUGUGGGUAGAAGGGUGAGUGGGUGGAUGAAUGGAUGGAUAGGUUGGUAGGUUAAUGUAUUCGUGGAUGGGUGAAUGGAUGGAUGGAUAGAUAGAUGGGAAGGUGGAUGGACAGAUGGAUGGAUGGAUAGAUAGAUGGACAGGUGGUUGGUGGAUAAAUGAGUGAAUGAUUAUGUUGAUAGAUAUGUGGGUAGCUCUUGCGGUCGCACUAGUGUGGAAUUCUCGGGUGUCAAGG
# B6: ENSMUSG00000061578.1482|Ksr2 (ssRNA)
# RNA: GGGAGUUCUACAGUCCGACGAUCGCUUCGAUAUCCGCAUGCUAGAUGGGUAGGUGGGUGGAUGCAUAGGCAAGUAGAUGAAUGAAUAUGUGGGUAGAAGGGUGAGUGGGUGGAUGAAUGGAUGGAUAGGUUGGUAGGUUAAUGUAUUCGUGGAUGGGUGAAUGGAUGGAUGGAUAGAUAGAUGGGAAGGUGGAUGGACAGAUGGAUGGAUGGAUAGAUAGAUGGACAGGUGGUUGGUGGAUAAAUGAGUGAAUGAUUAUGUUGAUAGAUAUGUGGGUAGGCUGAAUGGGUGAAUGGAUAGAUCCUCUUGCGGUCGCACUAGUGUGGAAUUCUCGGGUGUCAAGG
# B7: ENSMUSG00000061578.1480|Ksr2 (ssRNA)
# RNA: GGGAGUUCUACAGUCCGACGAUCGCUUCGAUAUCCGCAUGCUAAAUGGAUGAAUGGAUGGGUAGGUGGGUGGAUGCAUAGGCAAGUAGAUGAAUGAAUAUGUGGGUAGAAGGGUGAGUGGGUGGAUGAAUGGAUGGAUAGGUUGGUAGGUUAAUGUAUUCGUGGAUGGGUGAAUGGAUGGAUGGAUAGAUAGAUGGGAAGGUGGAUGGACAGAUGGAUGGAUGGAUAGAUAGAUGGACAGGUGGUUGGUGGAUAAAUGAGUGAAUGAUUAUGUUGAUAGAUAUGUGGGUAGGCUGAAUGGGUGCUCUUGCGGUCGCACUAGUGUGGAAUUCUCGGGUGUCAAGG
# B8: ENSMUSG00000061578.1486|Ksr2 (ssRNA)
# RNA: GGGAGUUCUACAGUCCGACGAUCGCUUCGAUAUCCGCAUGCUAGGCAAGUAGAUGAAUGAAUAUGUGGGUAGAAGGGUGAGUGGGUGGAUGAAUGGAUGGAUAGGUUGGUAGGUUAAUGUAUUCGUGGAUGGGUGAAUGGAUGGAUGGAUAGAUAGAUGGGAAGGUGGAUGGACAGAUGGAUGGAUGGAUAGAUAGAUGGACAGGUGGUUGGUGGAUAAAUGAGUGAAUGAUUAUGUUGAUAGAUAUGUGGGUAGGCUGAAUGGGUGAAUGGAUAGAUCGAUGACUGGAUGGAGGGUGGGUGACUCUUGCGGUCGCACUAGUGUGGAAUUCUCGGGUGUCAAGG
# B9: ENSMUSG00000061578.1479|Ksr2 (ssRNA)
# RNA: GGGAGUUCUACAGUCCGACGAUCGCUUCGAUAUCCGCAUGCUAUGAAUGAAUGGAUGAAUGGAUGGGUAGGUGGGUGGAUGCAUAGGCAAGUAGAUGAAUGAAUAUGUGGGUAGAAGGGUGAGUGGGUGGAUGAAUGGAUGGAUAGGUUGGUAGGUUAAUGUAUUCGUGGAUGGGUGAAUGGAUGGAUGGAUAGAUAGAUGGGAAGGUGGAUGGACAGAUGGAUGGAUGGAUAGAUAGAUGGACAGGUGGUUGGUGGAUAAAUGAGUGAAUGAUUAUGUUGAUAGAUAUGUGGGUAGGCUGAACUCUUGCGGUCGCACUAGUGUGGAAUUCUCGGGUGUCAAGG
# Biological target: TDP-43 (Homo sapiens, UniProt Q13148 1-414)
# Sequence (Q13148 whole entry): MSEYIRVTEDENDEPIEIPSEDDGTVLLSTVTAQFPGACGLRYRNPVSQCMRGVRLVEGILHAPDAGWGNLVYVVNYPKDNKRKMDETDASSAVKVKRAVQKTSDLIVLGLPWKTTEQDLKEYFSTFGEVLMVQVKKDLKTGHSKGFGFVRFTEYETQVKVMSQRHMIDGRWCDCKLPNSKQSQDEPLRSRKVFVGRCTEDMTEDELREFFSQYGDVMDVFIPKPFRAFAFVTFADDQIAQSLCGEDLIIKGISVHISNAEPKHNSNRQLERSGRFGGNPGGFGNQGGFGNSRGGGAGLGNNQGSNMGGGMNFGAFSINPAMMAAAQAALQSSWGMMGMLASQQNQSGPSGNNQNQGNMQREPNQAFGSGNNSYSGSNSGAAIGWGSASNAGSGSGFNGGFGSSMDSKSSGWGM
# Experiment: RNA Bind-n-Seq with designed 260-mer pool; 25 mM Tris-HCl, 150 mM KCl, 3 mM MgCl2, BSA (printed 500 mg/mL), 20 units/mL SUPERase IN; pH not stated; 500 nM RNA pool, 1 h, 4 C; TDP-43 5, 50, 500 nM; high values mean tight binding
# Conditions: protein: recombinant; tags: SBP (GST cleaved off with PreScission; pGEX-GST-SBP)
# Method in brief: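 Duplicate measurements used two independent batches of recombinant SBP-tagged TDP-43, which was captured on streptavidin beads at 5, 50 or 500 nM. The beads were incubated with 500 nM of an in vitro-transcribed 260-nt 3′ UTR oligo pool for 1 h at 4 °C in 25 mM Tris-HCl, 150 mM KCl, 3 mM MgCl2, BSA and SUPERase IN. After washing, biotin elution, reverse transcription, PCR amplification and sequencing, binding was expressed as R: each oligo's normalized read abundance in the bound sample over its abundance in input.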
row,Binder,binding signal
1,B1,5.62 R (bound/input frequency ratio)
2,B2,5.98 R (bound/input frequency ratio)
3,B3,4.53 R (bound/input frequency ratio)
4,B4,6.89 R (bound/input frequency ratio)
5,B5,4.77 R (bound/input frequency ratio)
6,B6,7 R (bound/input frequency ratio)
7,B7,7.65 R (bound/input frequency ratio)
8,B8,5.39 R (bound/input frequency ratio)
9,B9,5.48 R (bound/input frequency ratio)
